The campaign covered roughly 320,000 compounds. About 22,000 (6.9%) were called active. A call without a number means that no potency is given here. Roughly 27% stayed inconclusive and do not appear here. This is one part of a sample in which actives are shown more often than they occur. Calls follow the shape of the dose curve; as a rule, active = well fitted inhibition curve with a large enough effect; inconclusive = small, poorly fitted or top-dose-only effect, or another doubt; inactive = no such curve, though single readings can be large or run the other way.
Assay: Primary qHTS for delayed death inhibitors of the malarial parasite plastid, 96 hour incubation
Settings: P. falciparum luciferase reporter growth; series mostly up to 28.7 µM
Method in brief: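 Compounds incubated with erythrocytes infected by luciferase-expressing P. falciparum (2% hematocrit, 0.05% parasitemia final) for 96 hours, 37 C in 5% CO2. Growth inhibition scored as decreased luciferase luminescence.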
Potency is read from the fitted curve at half-maximal effect.

Structure (SMILES)	Potency	activity change, negative = inhibition
O=C(NCCS(=O)(=O)N1CCN(c2ccccc2F)CC1)c1ccc(Br)o1	inactive	
C[C@@H](NC(=O)OC(C)(C)C)c1nnc(S(=O)(=O)Cc2ccccc2)o1	inactive	
O=C(/C=C/c1ccco1)NC(=S)N1CCCCC1	inactive	
CC(OC(=O)/C=C/c1ccccc1)C(=O)NC1CCCCC1C (stereo unspecified)	inactive	
Cc1ccc(-c2cc(=O)c3ccc(F)cc3[nH]2)cc1	2.94 µM (active)	
O=C(c1ccccc1)N1CCC(CC2CC(c3ccc(Cl)cc3)=NO2)(C(=O)NCC2CCCCC2)CC1 (stereo unspecified)	1.04 µM (active)	
CCOC(=O)CNC(=O)N1c2ccccc2Sc2ccccc21	inactive	
CCC1(c2ccccc2)NC(=O)N(CC(=O)Nc2ccccc2C(=O)NC2CCCC2)C1=O (stereo unspecified)	inactive	
NS(=O)(=O)c1ccc(CCNC(=O)NC2CCCCC2)cc1	inactive	
CCOC(=O)N1CCC(N2Cc3cccc(C(=O)Nc4c(C)cccc4CC)c3C2=O)CC1	inactive	
O=C(CN1CCN(C(=O)c2cccc(F)c2)CC1)Nc1ccccc1F	inactive	
CC(=O)c1nn(-c2cccc(Br)c2)cc1C(=O)c1cccc2ccccc12	6.57 µM (active)	
O=S(=O)(NCCc1ccc(F)cc1)c1cccc2cccnc12	inactive	
O=C(O/N=C(/c1ccccc1)c1ccncc1)c1ccccc1[N+](=O)[O-]	inactive	
O=C(/C=C/c1ccc(OCc2c(F)cccc2Cl)cc1)N1CCOCC1	10.4 µM (active)	
COc1nc(Oc2ccc(=O)n(C)n2)nc(N(C)C)n1	3.7 µM (active)	
CCOCCCN(C)C1CCN(C(=O)c2oc3ccccc3c2NC(=O)COc2cccc(C)c2)CC1	13.1 µM (active)	
CC(C)Nc1nnc(SCC(=O)c2c[nH]c3ccccc23)s1	10.4 µM (active)	
CCOC(=O)c1nnn(-c2nc(OC)nc(N(C)C)n2)c1-c1ccccc1	2.33 µM (active)	
Cn1cc(/C=C/C(=O)N2CCCC(C(=O)c3ccc(C(F)(F)F)cc3)C2)cn1 (stereo unspecified)	10.4 µM (active)	
O=C(NCCCN1CCN(Cc2ccccc2)CC1)C1CCN(S(=O)(=O)N2CCCC2)CC1	inactive	
CC(=O)N1CCc2cc(S(=O)(=O)NC3CCCCC3)ccc21	inactive	

Structure (SMILES)	Potency	activity change, negative = inhibition
COc1ccc(C(=O)Oc2cc(/C=N/NS(=O)(=O)c3ccc(C)cc3)ccc2OC)cc1	inactive	
CC(=O)Oc1ccc2c(c1)C(=O)c1ccccc1C2=O	inactive	
COc1ccc(NC(=O)CN(C)C(=O)c2n[nH]c3ccccc23)cc1	inactive	
O=C(N1CCOCC1)N(Cc1ccccc1)c1ccccn1	inactive	
O=C(N[C@@H](Cc1ccccc1)C(=O)OCc1ccccc1)c1nc[nH]c1C(=O)N[C@@H](Cc1ccccc1)C(=O)OCc1ccccc1	inactive	
Cc1ccc(Cl)c(OCC(=O)N(C)CC(=O)Nc2ccc(N3CCOCC3)cc2)c1	inactive	
COc1ccc(CN2C(=O)CN=C2Nc2ccc(C)cc2C)cc1	inactive	
NS(=O)(=O)c1cccc(NC(=O)CSc2nc3ccccc3n2-c2ccccc2)c1	inactive	
CN(C)CCCNC(=S)N1CCC(c2nc3ccccc3[nH]2)CC1	inactive	
c1nnc2c3c4c(sc3ncn12)CCC4	inactive	
Cc1ccc(C)c(N2CCN(C(=O)Cn3ncn4cccc4c3=O)CC2)c1	inactive	
O=C(c1cc(-c2ccc(O)cc2)on1)N1CCOCC1	inactive	
COc1cc(NC(=O)c2ccccc2)c(OC)cc1NC(=O)Cc1ccccc1	inactive	
CCOCCCNC(=O)c1cn(CC(C)C)c(=O)c2c1c1ccccc1n2C	inactive	
O=C(/C=C(O)/C=C/c1ccc(O)cc1)/C=C/c1ccc(O)cc1	inactive	
CCCNC(=O)NCc1ccc(N2CCCC2=O)cc1	inactive	
O=C(c1ccc(Cl)s1)N(Cc1nnc(-c2ccccc2Cl)o1)C1CC1	inactive	
O=C(CN1CCCCCC1)Nc1c(Cl)cc(Cl)cc1Cl	inactive	
Cc1ccc(C(=O)N/C(=C/c2ccc(-c3cccc([N+](=O)[O-])c3)o2)C(=O)NCCCN(C)C)cc1	inactive	
CN1CCN(c2ccc(NC(=O)COc3ccc(Cl)cc3Cl)cc2)CC1	inactive	
c1ccc2c(c1)C(=NC1CCCCC1)NC2=NC1CCCCC1	2.94 µM (active)	
COC(=O)Cn1cnc2scc(-c3ccc(C)c(C)c3)c2c1=O	10.4 µM (active)	

Structure (SMILES)	Potency	activity change, negative = inhibition
Cc1ccc(S(=O)(=O)CCC(=O)OCC(=O)N(C)C2CCS(=O)(=O)C2)cc1 (stereo unspecified)	inactive	
COC(=O)C1C(=O)c2c([nH]c(C(=O)OCCSC)c2C)CC1C (stereo unspecified)	3.7 µM (active)	
Cc1cccc(NC(=O)c2cccc(C(=O)Nc3cccc(C)c3C)n2)c1C	inactive	
CCCCOc1ccc(-c2nnc(-c3ccco3)o2)cc1	inactive	
CCc1cccc(C)c1N(C(=O)Cn1c(CO)nc2ccccc21)C(C)COC (stereo unspecified)	inactive	
O=C(Nc1sc2c(c1C(=O)O)CCC2)c1ccccc1F	inactive	
CCC(C)NC(=O)C1CCC(=O)N1Cc1ccc(C)cc1 (stereo unspecified)	11.7 µM (active)	
CCN(CC)CCCN=Cc1c(O)n(-c2ccc(C)cc2)c(=O)c2ccccc12	inactive	
Cc1ccc(OC(=O)c2c(C)nn(-c3ccccc3)c2C)cc1	inactive	
CCNC(=O)CSc1nc(-c2ccccc2)cs1	inactive	
Cc1ccc(CNC(=O)CSc2nnc3c(n2)[nH]c2ccc(F)cc23)cc1	inactive	
CSc1ncc(C(=O)NCCCc2ccccc2)c(C)n1	inactive	
COc1ccc(S(=O)(=O)N2CCCC2CNC(=O)C(=O)NC2CC2)cc1 (stereo unspecified)	inactive	
Cc1c(Cl)cccc1NC(=O)NCCCN1CCCC1=O	inactive	
Cc1ccccc1NC(=O)CCNS(=O)(=O)c1ccc2[nH]c(=O)oc2c1	inactive	
C[C@@H](O)c1nc2ccccc2n1N	inactive	
CCN(CC)c1nc(-c2ccccc2)cc(C(F)(F)F)c1C#N	inactive	
O=C(CSc1nnc(-c2cnccn2)n1Cc1ccco1)c1ccc(Cl)c(Cl)c1	inactive	
COc1cc(C2C(C(=O)Nc3ccccc3OC)=C(C)Nc3ncnn32)ccc1O (stereo unspecified)	inactive	
O=C(c1cc(COc2ccc(F)cc2F)on1)N1CCOCC1	inactive	
O=C(CN1C(=O)NC2(CCCC2)C1=O)OCCOc1ccc(F)cc1	inactive	
CCCc1cc(C(=O)N2CCCC(CO)(CCCc3ccccc3)C2)n(C)n1 (stereo unspecified)	inactive	

Structure (SMILES)	Potency	activity change, negative = inhibition
Cc1ccc(C(=O)OCC(=O)N2CC(C)CC(C)C2)cc1S(=O)(=O)N1CCCCC1 (stereo unspecified)	inactive	
O=C(CN1CCc2cc3c(cc2C1)OCCCO3)Nc1ccccc1	inactive	
COc1ccc2[nH]c3c(=O)n(Cc4ccco4)cnc3c2c1		6.11% [at 5.75 µM] (inactive)
CCCCC1(C(=O)OCC)NC(c2ccc(O)cc2)C2C(=O)N(c3ccccc3)C(=O)C21 (stereo unspecified)	inactive	
N#Cc1ccccc1NC(=O)c1ccc2c(c1)OCO2	inactive	
COc1cccc(/C=N/Nc2ncc(C(F)(F)F)cc2Cl)c1O	inactive	
O=C(Nc1cccc([N+](=O)[O-])c1)c1ccc2c(c1)OCO2	inactive	
Cc1cc(C)cc(N(CC(=O)NC2CCCC2)C(=O)CCC(=O)Nc2nccs2)c1	inactive	
COC(=O)c1ccc(C(=O)OC)c(NC(=S)N2CCCCC2)c1	inactive	
COC(=O)[C@@H]1CCCN1C(=O)c1cc(COc2cccc3cccnc23)on1	inactive	
Cn1c(N)c(C(=O)COC(=O)COc2ccc(Cl)cc2)c(=O)n(C)c1=O	inactive	
COc1ccc(-c2cc(C(=O)NCCCN3CCCC3=O)c3ccccc3n2)cc1OC	inactive	
CCCC(C)c1nnc(NC(=O)C2CC(=O)N(c3ccc(OCC)cc3)C2)s1 (stereo unspecified)	inactive	
Nc1ccccc1C(=O)NC1CCCCNC1=O (stereo unspecified)	inactive	
CCOc1ccc(CN2CCN(Cc3ccc4cc(F)ccc4n3)CC2CCO)cc1 (stereo unspecified)	13.1 µM (active)	
CCOc1ccc(NC(=O)C/C(C)=N/NC(=O)Cc2cccs2)cc1	inactive	
Cc1ccc(N2CCN(c3ccc([N+](=O)[O-])cn3)CC2)c(C)c1	inactive	
Cc1ccc(C(=O)NCC(=O)NCc2cc(=O)n(C)c(=O)n2C)cc1	inactive	
CC(=O)Nc1ccc(NC(=S)NC(=O)/C=C/c2ccccc2)cc1	inactive	
CC1(C)SC2c3ccccc3C(=O)N2[C@@H]1C(=O)NCc1ccco1 (stereo partly specified)	5.22 µM (active)	
C=CCn1c(SCc2ccc(Cl)c(Cl)c2)nnc1C(CO)NC(=O)c1ccc(OC)cc1 (stereo unspecified)	inactive	
COc1cccc(C(=O)N/N=C(\C)c2cccc(NC(=O)c3ccc(F)cc3)c2)c1OC	inactive	

Structure (SMILES)	Potency	activity change, negative = inhibition
COc1ccc2[nH]c(C)c(CCN(Cc3cccs3)C(=S)Nc3ccccc3OC)c2c1	13.1 µM (active)	
C/C(=N\NC(=S)NC(C)C)c1ccc(C(C)(C)C)cc1	3.7 µM (active)	
CCC(C)n1c(-c2cc(OC)c(OC)c(OC)c2)nc2nc3ccccc3nc21 (stereo unspecified)	5.86 µM (active)	
O=C(NCCc1ccccn1)c1cccnc1Oc1ccc(Cl)cc1	inactive	
COC(=O)c1ccc2ccccc2c1OC1OC(CO)C(O)C(O)C1NC(C)=O (stereo unspecified)	10.4 µM (active)	
CCOc1ccccc1OCCCNCc1ccccc1	inactive	
COC(=O)/C(NC(C)=O)=C(\C)c1ccc(Cl)cc1	inactive	
N#CCCN1CCN(S(=O)(=O)c2ccc(S(=O)(=O)N3CCCC3)cc2)CC1	inactive	
C(=C\c1ccccc1)/CSc1nnc(-c2cccnc2)n1Cc1ccco1	10.4 µM (active)	
O=C(NC1CCCC1)C1CCN(C(=O)Nc2cccc(Cl)c2)CC1	inactive	
O=C(Nc1cccc(C(F)(F)F)c1)c1cnccn1	inactive	
COc1ccc(-c2nn(-c3ccccc3)cc2C(=O)Nc2nccs2)cc1OC	inactive	
CC(=O)Nc1ccc(NC(=O)C2CCCN(S(=O)(=O)c3ccc(Cl)cc3)C2)cc1 (stereo unspecified)	inactive	
COc1ccc(-c2nc3cc([N+](=O)[O-])ccc3o2)cc1OC	inactive	
COc1ccccc1NC(=O)Nc1nc(CC(=O)Nc2ccccc2F)cs1	inactive	
CCc1noc(C)c1C(=O)NNC(=O)c1ccc(F)cc1	inactive	
Nc1cccc(-c2cc(-c3ccccc3)nc(-c3cccc(N)c3)n2)c1	10.4 µM (active)	
CC(=O)N1CCN(CC(c2ccccc2)c2ccccc2)CC1	inactive	
